Bioassay records: PubChem BioAssay, several laboratories
Fluor 339 460: intrinsic fluorescence of library compounds, ex339/em460 – biochemical, MLSMR library, data from DPM-DC assay, artefact control, profiling panel | compound autofluorescence, ex339/em460 nm, NADH buffer; stronger effect = higher value; 1 = no-compound wells, NADH background | fluorescence fold increase at 10 µM | hit rate 5.5% among 65,000 | AID 709, 2007;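 active = at 10 µM, mean starting fluorescence two-fold or more over control wells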;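 note: signal is the first read of a kinetic run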
M1 antag: antagonists of rat M1 muscarinic receptor; AID 628, 2007; B-score at 10 µM; hit rate 3.4% among 64,000; CHO-M1 cells, Fluo-4 calcium, ACh EC80 antagonist mode; stronger effect = lower value; Muscarinic acetylcholine receptor M1 (Rattus norvegicus), P08482;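 active = calcium fluorescence response, raw or row-and-column corrected B-score, differing from the plate sample mean either way at a set confidence level, mostly lower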
M1 ag: M1 muscarinic receptor agonists, primary screen, CHO-M1 cells, Fluo-4 calcium, agonist mode | Muscarinic acetylcholine receptor M1 | Fluo-4 calcium fluorescence; stronger effect = higher value | B-score at 10 µM | hit rate 3% among 64,000 | AID 626, 2007;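 active = fluorescence rise, raw or as B-score row- and column-corrected plate score, outside the 99.7% band of its plate's samples, either direction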
WNV protease inh: inhibitors of WNV NS2B-NS3 protease, primary screen, biochemical, fluorogenic substrate; fluorogenic substrate Ex360/Em465; stronger effect = lower value; z-score (no concentration beside the values); hit rate 0.18% among 65,000; AID 577, 2007; in the data active = z-score below about -3
Target sequence (P06935 1371-1501 limits assumed): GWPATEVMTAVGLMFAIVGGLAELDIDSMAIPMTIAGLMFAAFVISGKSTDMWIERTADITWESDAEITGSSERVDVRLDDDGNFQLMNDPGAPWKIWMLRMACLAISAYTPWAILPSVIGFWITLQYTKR
Target sequence (P06935 1502-1679 limits assumed): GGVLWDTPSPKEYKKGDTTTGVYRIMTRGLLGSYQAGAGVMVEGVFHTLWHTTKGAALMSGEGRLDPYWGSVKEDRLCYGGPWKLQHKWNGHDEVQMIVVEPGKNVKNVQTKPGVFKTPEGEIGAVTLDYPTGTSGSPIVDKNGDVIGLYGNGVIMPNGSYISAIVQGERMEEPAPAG
A340 absorber: compound light absorbance at 340 nm, profiling panel, artefact control, biochemical, MLSMR library, data from PS, PMK, MK assays; compound absorbance at 340 nm, fold over control; fold change at 10 µM; 65,000 tested, under 10 active;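 active = at 10 µM dose, initial 340 nm absorbance at least 2 fold that of control wells; inactive = change under 2 fold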;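 note: initial absorbance extrapolated from kinetic A340 decline of NADH oxidation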
BAP1 inh: inhibitors of BAP1 deubiquitinase, primary screen, biochemical, Ub-AMC fluorescence, kinetic. Ubiquitin carboxyl-terminal hydrolase BAP1 (Homo sapiens), Q92560. recombinant BAP1, Ub-AMC hydrolysis fluorescence kinetic; stronger effect = lower value. calls only at 20 µM. hit rate 0.48% among 72,000;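 active = activity remaining at or below 50% of control, provided the compound also passes the data quality filters; inactive = the rest, including low values that fail the filters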;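 note: 100% = DMSO wells rate and 0% = substrate alone blank rate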
M1 ag confirm: rat M1 muscarinic receptor agonists, confirmation, CHO-M1 cells, Fluo-4 calcium, duplicate retest; shares compounds with M1 ag; Fluo-4 calcium fluorescence, agonist mode; actives lie on both sides; fluorescence change (max-min) at 10 µM; hit rate 19% among 1,700; AID 1488, 2009;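 active = fluorescence change differs from the solvent-only DMSO control mean at a set confidence level in both duplicate runs; inconclusive = differs from solvent-only control mean in just one of two runs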;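 note: an EC20 dose of acetylcholine follows compound addition during the same imaging run; raw fluorescence intensity difference in instrument units with no normalization to controls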
M4 agonist ctr: agonist activity at rat M4 receptor, confirmation, counter-screen for M1 allosteric modulator project, cell-based, agonist mode; shares compounds with M1 ag; CHO M4/Gqi5 cells, Fluo-4 calcium fluorescence; actives lie on both sides; fluorescence change (max-min) at 10 µM; hit rate 9% among 1,700;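 active = fluorescence change differing from the plate's solvent-only control wells at 99.7% confidence in both duplicates, whether higher or lower; inconclusive = differs from solvent controls in only one of two duplicates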
Active calls of the source: *; i = inactive; ? = inconclusive; nt = no result shown. Most compounds without a hit are left out; they make up all but 9.7% or so of the library.

SMILES | Fluor 339 460 | M1 antag | M1 ag | WNV protease inh | A340 absorber | BAP1 inh | M1 ag confirm | M4 agonist ctr
CCOC(=O)N1CCN(Cc2nc(-c3ccc(C)cc3)no2)CC1 | 1.01 | 0.987 | 2.51* | 0.74 | 1.03 | i | -4.89 | -11.2
COc1ccc(NC(=O)C=C(C)C)cc1Cl | 1.14 | 0.263 | -0.442 | -0.6 | 1.04 | i | nt | nt
Cc1ccc(C2(C)NC(=S)N(c3ccccc3)N2)cc1 (stereo not given) | nt | nt | nt | nt | nt | i | nt | nt
Cc1cc(=O)oc(C)c1C(=O)NCCCN1CCN(c2ccc(F)cc2)CC1 | 1.08 | -0.458 | 0.704 | 0.5 | 1.17 | i | nt | nt
CCOC(=O)CSc1nnc(-c2ccccc2NC(=O)c2ccccc2)o1 | 1.45 | 0.0143 | -0.0778 | -1.08 | 1.03 | i | nt | nt
Cc1ccc2nc(SCC(=O)Nc3c(C)n(C)n(-c4ccccc4)c3=O)[nH]c2c1 | 1.11 | -0.0409 | 2.93* | 0.73 | 1.01 | i | -7.1 | -31.5
Cc1ccc(-n2nnnc2SCC(=O)NC(=O)Nc2ccc3c(c2)OCCO3)cc1 | 1.09 | 1 | -0.21 | 0.21 | 1 | i | nt | nt
O=[N+]([O-])c1ccc(-n2nc(-c3ccco3)cc2-c2ccccc2)cc1 | nt | nt | nt | nt | nt | i | nt | nt
CC(=O)c1c(OC(=O)c2cccc(Br)c2)c2ccccc2n1C | nt | nt | nt | nt | nt | i | nt | nt
CC1CCN(c2ncccc2C(=O)O)CC1 | 1.1 | -0.113 | 0.25 | -0.79 | 1 | i | nt | nt
O=C(C1CCN(S(=O)(=O)c2cccc3cccnc23)CC1)N1CCN(c2ccc(Cl)cc2)CC1 | 1.14 | -2.16 | 3.37* | 0.18 | 1.05 | i | -19.5 | -8.36
COC(=O)c1c(NC(=O)c2ccc(Br)o2)sc(C)c1C | 1.86 | 0.383 | -0.214 | -0.24 | 1.04 | i | nt | nt
O=C(CSc1ccc2nnc(-c3ccccn3)n2n1)N1CCN(c2ccccc2)CC1 | 1.03 | -0.585 | 3.25* | 1.45 | 1.05 | i | -8.52 | ?
COc1ccc(C=Nc2cccc(-c3cnc[nH]3)c2)cc1 | nt | nt | nt | nt | nt | i | nt | nt
Cc1cc(=O)oc2cc(OCC(=O)OCc3nnc(-c4ccccc4)o3)ccc12 | 1.92 | -0.167 | 36.7* | -1.3 | 1.01 | i | -4.51 | -21
CCN(CC)CCNc1ccnc2c1ccc1nsnc12 | nt | nt | nt | nt | nt | i | nt | nt
CCOC(=O)c1nnn(-c2nonc2N)c1CN1CCc2ccccc2C1 | 1.06 | 0.224 | -2.65* | 0.27 | 1.01 | i | -26.5* | ?
Brc1ccc2c(c1)c1nc3ccccc3nc1n2CCN1CCOCC1 | 1.02 | 0.322 | -0.582 | -0.84 | 1.08 | i | nt | nt
COc1cc(C(=O)N2CC(=O)Nc3ccc(Br)cc3C2c2ccccc2Cl)cc(OC)c1OC (stereo not given) | nt | nt | nt | nt | nt | i | nt | nt
COc1ccc(NC(=O)N2CCC(c3nc(-c4cccs4)no3)CC2)cc1 | 1.06 | -0.822 | -0.43 | -1.18 | 1 | i | nt | nt
CN1CCc2c(sc3c2C(=O)NC(c2cccc(OC(=O)c4cccs4)c2)N3)C1 (stereo not given) | 1.34 | -0.0138 | 5.72* | -0.49 | 1.01 | i | 38.8 | 41.1
CCOC(=O)C1=C(CS(=O)(=O)c2ccccc2)NC(=O)NC1c1ccccc1 (stereo not given) | 1.26 | 0.214 | 4.26* | -0.56 | 1.02 | i | ? | ?
O=C(c1cc(-c2ccncc2)nc2ccccc12)N1CCN(c2ccc(N3CCOCC3)nn2)CC1 | 1.15 | 0.353 | 4.77* | -0.44 | 0.97 | i | -22.1 | -28
Cc1ccc(OCC(=O)Nc2ccc(-c3nc4ncccc4o3)cc2)c(C)c1 | 2.17* | -1.18 | 3.35* | 0.99 | 1.16 | nt | ? | -48.7
CCC(=O)c1cc(F)c(N2CCN(C(=O)Cc3ccccc3)CC2)cc1C | 1.15 | -1.18* | 2.67* | -1.16 | 1.06 | i | 2.73 | -25.5
SMILES | Fluor 339 460 | M1 antag | M1 ag | WNV protease inh | A340 absorber | BAP1 inh | M1 ag confirm | M4 agonist ctr
O=C1CN(C(=O)COC(=O)c2ccccc2NC(=O)c2ccco2)c2ccccc2N1 | 1.08 | -0.733 | 3.58* | 0.81 | 0.98 | i | ? | ?
COc1ccc(CCNc2oc(COc3ccccc3F)nc2C#N)cc1OC | 1.12 | -2.08* | 3* | -0.37 | 1 | i | -28 | -85.2*
Cc1cc(C(=O)COc2cccc(-n3cnnn3)c2)c(C)n1-c1ccccc1 | 1.03 | -0.586 | 1.16 | 0.47 | 0.98 | nt | nt | nt
CCOC(=O)C1CCCN(c2c(NCc3ccco3)c(=O)c2=O)C1 (stereo not given) | 1.06 | -1.06 | 6.13* | -1.02 | 1 | i | -5 | -29.8
O=C1NC(c2ccco2)Nc2sc3c(c21)CCN(Cc1ccccc1)C3 (stereo not given) | 1.47 | -16.6* | 16.5* | 0.73 | 1.09 | i | 33 | 20.7
CC(C)OC(=O)c1c2nc3ccccc3nc2n2c1[nH]c(=O)c1ccccc12 | 2.28* | 0.398 | 7.94* | 1.21 | 1.01 | i | 73.5* | 113
CCCCn1nnc(NC(=O)c2ccc(-c3ccccc3)cc2)n1 | 1.13 | 0.119 | 0.349 | -0.42 | 1.07 | nt | nt | nt
OCC(CO)(CO)N=Cc1cc(Br)ccc1O | 1.21 | 0.63 | 0.00677 | -0.49 | 1.04 | i | nt | nt
O=c1c2c(-c3ccco3)csc2nc(SCc2cn3cccnc3n2)n1-c1ccccc1 | 1.75 | -0.839 | 0.0253 | 0.33 | 1.04 | nt | nt | nt
CCOC(=O)c1oc2ccc(S(=O)(=O)Nc3ccc4c(c3)n(C)c(=O)n4C)cc2c1C | 1.11 | -1.57 | 5.3* | 0.00454 | 1.03 | i | ? | -76.5
CCOC(=O)c1c(NC(=O)c2ccc(C(=O)c3ccccc3)cc2)sc2c1CCCC2 | nt | nt | nt | nt | nt | i | nt | nt
Cc1ccc(S(=O)(=O)N2CCN(c3ccc([N+](=O)[O-])c(NC(C)C45CC6CC(CC(C6)C4)C5)c3)CC2)cc1 (stereo not given) | nt | nt | nt | nt | nt | i | nt | nt
O=C(c1cnc(N2CCN(c3ncccn3)CC2)c2ccccc12)N1CCN(c2ccccn2)CC1 | 1.35 | -1.29 | 12.3* | -0.34 | 1.12 | i | -10.3 | -12.1
O=C(c1ccccc1)N(Cc1ccc2c(c1)OCO2)Cc1nc2ccccc2c(=O)[nH]1 | 1.14 | -0.271 | 2.67* | -1.03 | 1.01 | i | ? | -82.6
COc1nc(C#N)c(N2CCOCC2)o1 | 1.01 | 1.32 | -1.05 | 1.68 | 1.01 | i | nt | nt
